The source made the active and inactive calls.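 The calls were made as follows, unless noted: active = fluorescence slope after compound addition differing from the mean of all screened samples at 99.7% confidence, in either direction; inactive = the rest.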
Tests used:
[1] = inhibitors of TNFa-induced NFkB p65 translocation, primary screen, imaging, HUVEC, MLSMR starter and 10KST1 sets (AID 438;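 active = inhibition above 20% together with a positive visual image hit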;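 also: compound added about 3h40 before a 20 min TNFalpha stimulation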;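 as to inhibition: signal is the nuclear over cytoplasmic p65 intensity ratio per well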); conditions: HUVEC TNFa-induced p65 nuclear translocation; cell count: measured here: nuclei count (cytotoxicity indicator), at 2.08 µM; inhibition: at 2 µM, stronger effect = higher value, 0% TNFa-plus-vehicle, 100% no-TNFa wells
[2] = inhibitors of mutant huntingtin aggregation, primary screen, imaging, exon1htt(103Q)mCFP cells, high-content imaging (AID 483;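 active = visual image review flags a hit and inhibition of aggregation exceeds 20%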;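 also: compound exposure lasted 3 days before fixation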;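 as to nuclei count: percent of the per-plate median nuclei count of sample wells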); conditions: exon1htt(103Q)mCFP cell line, aggregate imaging, at 2 µM; inhibition of aggregation: stronger effect = higher value; nuclei count: measured here: cell count, toxicity
[3] = inhibitors of E-selectin induction by TNFa, primary screen, imaging, HUVEC, immunofluorescence, MLSMR starter and 10KST1 sets (AID 487;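 active = visually confirmed hit in the image check and inhibition above 20%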;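 as to inhibition: signal is fraction of cell area covered by stained E-selectin grains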;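 as to nuclei count: 100% = median nuclei count of all wells on the same plate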); conditions: HUVEC TNFalpha-induced E-selectin immunofluorescence imaging, at 2 µM; inhibition: stronger effect = higher value; nuclei count: measured here: cell number, toxicity
[4] = biological target: Voltage-gated potassium channel subunit beta-2 (Rattus norvegicus) (UniProt P62483); assay: KvBeta enzyme negative modulators, primary screen, biochemical, NADPH fluorescence (AID 622;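 active = fluorescence slope higher than the sample average by over 3 SD, cut at about -0.22 in these data, passing the limit was not always enough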;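 also: slope of raw intensity against log time taken from 70 to 1610 s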); conditions: recombinant KvBeta, 4-cyanobenzaldehyde reduction, at 10 µM, stronger effect = higher value
[5] = biological target: Voltage-gated potassium channel subunit beta-2 (Rattus norvegicus) (UniProt P62483); assay: KvBeta positive modulators, primary screen, biochemical, NADPH fluorescence (AID 623;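 active = NADPH fluorescence slope more negative than the mean of all samples by about 3 SD, 99.7% confidence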;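 also: fluorescence intensity change per second fitted from 20 to 320 s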); conditions: Recombinant KvBeta, NADPH fluorescence decrease slope, 10 min; at 10 µM; stronger effect = lower value
[6] = biological target: Alpha-2C adrenergic receptor (Homo sapiens) (UniProt P18825); assay: modulators of alpha2C/GIRK thallium flux, primary screen, cell-based, HEK293 alpha2C/GIRK1/2 (AID 624); conditions: thallium flux BTC fluorescence, at 10 µM, actives lie on both sides;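 also: slope of fluorescence ratio to pre-addition baseline per second over 15 to 24 s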
[7] = inhibitors of Sendai virus-induced IRF3 signaling, primary screen, TLR/RLR signaling modifier project, cell-based, Sendai virus stimulus, luciferase, 10K MLSCN set (AID 602276;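 active = inhibition at or above 50% at 10 µM; inactive = inhibition below 50%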;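 also: firefly luciferase from ISG56 promoter only with Renilla not read in this screen; 0% = Sendai virus plus DMSO and 100% = medium plus DMSO without virus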); conditions: HEK293 RL24 IRF3 luciferase reporter, at 10 µM, stronger effect = higher value
[8] = inhibitors of poly I:C-induced TLR3 signaling, primary screen, cell-based, poly I:C stimulus, luciferase, 10K MLSCN set (AID 602277;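 active = inhibition of the reporter signal at or above 50%; inactive = inhibition below 50%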); conditions: HEK293-TLR3 RL24 IRF3 luciferase reporter, at 10 µM, stronger effect = higher value

Alpha-2C adrenergic receptor (Homo sapiens), sequence (P18825 whole entry, looked up): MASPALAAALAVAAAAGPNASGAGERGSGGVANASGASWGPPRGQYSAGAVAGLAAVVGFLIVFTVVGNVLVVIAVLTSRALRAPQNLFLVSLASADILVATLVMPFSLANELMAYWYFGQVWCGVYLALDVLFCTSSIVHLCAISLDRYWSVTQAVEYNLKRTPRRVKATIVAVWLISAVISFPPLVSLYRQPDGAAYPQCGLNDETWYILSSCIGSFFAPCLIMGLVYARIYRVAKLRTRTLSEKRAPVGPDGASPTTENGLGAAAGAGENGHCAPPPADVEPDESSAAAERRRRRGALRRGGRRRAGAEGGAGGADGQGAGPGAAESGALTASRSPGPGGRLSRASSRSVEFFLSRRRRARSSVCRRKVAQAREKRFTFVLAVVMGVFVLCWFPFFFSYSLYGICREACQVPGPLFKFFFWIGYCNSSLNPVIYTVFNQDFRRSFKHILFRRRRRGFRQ
Voltage-gated potassium channel subunit beta-2 (Rattus norvegicus), sequence (P62483 whole entry, looked up): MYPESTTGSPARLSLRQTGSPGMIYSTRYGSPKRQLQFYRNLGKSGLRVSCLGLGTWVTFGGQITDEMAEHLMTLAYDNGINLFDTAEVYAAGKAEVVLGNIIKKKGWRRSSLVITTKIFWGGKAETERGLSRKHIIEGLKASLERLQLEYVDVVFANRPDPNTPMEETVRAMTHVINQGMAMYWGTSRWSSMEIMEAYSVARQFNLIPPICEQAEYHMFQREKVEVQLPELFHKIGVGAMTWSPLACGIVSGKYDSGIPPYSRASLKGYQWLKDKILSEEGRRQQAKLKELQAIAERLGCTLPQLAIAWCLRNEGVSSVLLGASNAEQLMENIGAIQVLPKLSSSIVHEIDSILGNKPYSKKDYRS

Structure (SMILES) | cell count [1] | inhibition [1] | inhibition of aggregation [2] | nuclei count [2] | inhibition [3] | nuclei count [3] | fluorescence slope [4] | NADPH fluorescence slope [5] | slope [6] | inhibition [7] | inhibition [8]
CCCc1cc(C(=O)Nc2ccccc2C(=O)OC)no1 | 864 | 5.5% (inactive) | 4.8% (inactive) | 92.4% | -50.4% (inactive) | 111% | -0.629 (inactive) | -3.3e-06 (inactive) | 0.0059 (inactive) | -14.6% (inactive) | -14.1% (inactive)
CC(Oc1ccccc1)C(=O)NC1CCN(Cc2ccccc2)CC1 (centres undefined) | 705 | -5.2% (inactive) | 2.1% (inactive) | 108% | 0.4% (inactive) | 103% | -0.418 (inactive) | -1.8e-05 (inactive) | 0.00578 (inactive) | 11.2% (inactive) | 21.3% (inactive)
N#CCCN(Cc1cccnc1)C(=O)Nc1ccc(Cl)c(Cl)c1 | 398 | 3.1% (inactive) | -31.1% (inactive) | 109% | -20.5% (inactive) | 99.6% | -0.449 (inactive) | 5.4e-05 (inactive) | 0.0054 (inactive) | 15.4% (inactive) | 29.1% (inactive)
O=c1c2ccc(-c3nnc4n3-c3ccccc3SC4)cc2nc2n1CCCCC2 | 473 | -1.1% (inactive) | 9% (inactive) | 111% | -41.6% (inactive) | 116% | -0.414 (inactive) | -3.1e-05 (inactive) | 0.00551 (inactive) | 11.2% (inactive) | 14.5% (inactive)
Cc1nc(-c2cccc(-c3noc(C)n3)c2)no1 | 341 | 2.2% (inactive) | -8.5% (inactive) | 105% | 11.4% (inactive) | 108% | -0.473 (inactive) | -4.9e-05 (inactive) | 0.00665 (inactive) | -12.8% (inactive) | -3.56% (inactive)
CC(=O)Nc1ccccc1-c1nc2ccc(C(=O)N3CCN(c4ccccc4)CC3)cc2[nH]c1=O | 617 | 14.7% (inactive) | -6.6% (inactive) | 96.8% | -3.1% (inactive) | 110% | -0.489 (inactive) | -4.7e-05 (inactive) | 0.00656 (inactive) | 5.92% (inactive) | -0.673% (inactive)
COc1ccc(CCNC(=O)CC2COc3ccccc3O2)cc1OC (centres undefined) | 611 | -7.2% (inactive) | 25% (inactive) | 115% | -28.9% (inactive) | 115% | -0.619 (inactive) | 2.1e-05 (inactive) | 0.00334 (inactive) | 19.4% (inactive) | 20.3% (inactive)
COc1ccc(S(=O)(=O)NCC(=O)N(CC(=O)NCC2CCCO2)c2ccccc2C)cc1 (centres undefined) | 251 | 2.2% (inactive) | -8.4% (inactive) | 106% | -22.6% (inactive) | 96.9% | -0.399 (inactive) | -6.5e-06 (inactive) | 0.00632 (inactive) | 19.2% (inactive) | 18.4% (inactive)
COc1ccc(C(=O)OCC(=O)NCc2ccco2)cc1OC | 573 | -18.9% (inactive) | -1.1% (inactive) | 107% | -12.3% (inactive) | 121% | -0.467 (inactive) | -7.7e-05 (inactive) | 0.00497 (inactive) | 17.6% (inactive) | 27.6% (inactive)

— PubChem BioAssay
